# Results published in PubChem BioAssay (NCATS).
# “And” between values parts separate entries of the source, which are not always exact repeats. Equal values may be shown once. Results filed as inconclusive are left out. Where a call stands in place of a potency, no number is given. The source made the active and inactive calls. Calls come from the whole dose curve. Square brackets hold non-standard residues; d marks the D form. Peptide text beside a SMILES is read from it. * marks the point of attachment. Sta = CC(C)C[C@H](N)[C@@H](O)CC(=O)O; Isovaleryl = CC(C)CC(=O)*
# Assay: Cytotoxicity counterscreen for inhibitors of SARS-CoV-2 cell entry (AID 1645845); note: nearly all actives have a fitted effect of over 50% in size
# Conditions: cell viability (SARS-CoV-2 entry assay cells); series mostly up to 57.1 µM; activity change, negative = cytotoxicity: at the top concentration
# Method in brief: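 HEK293-ACE2 cells (Expi293F stably expressing human ACE2) seeded overnight, then compound for 1 h plus 48 h at 37C. Viability as ATP content by luminescence; normalized to wells with cells and media-only wells.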
Compound,"activity change, negative = cytotoxicity",Potency,outcome
C[C@H](CCC(=O)O)[C@H]1CC[C@H]2[C@@H]3C(=O)C[C@@H]4CC(=O)CC[C@]4(C)[C@H]3CC(=O)[C@]12C,1.04% (inactive),,
C[C@]12CC[C@@H]3c4ccc(O)cc4CC[C@H]3[C@@H]1CC[C@@H]2OC(=O)CCC1CCCC1,4.14% (inactive),,
Cc1ccc(N(CC2=NCCN2)c2cccc(O)c2)cc1,,inactive,
CC(C)[C@@H]1CC[C@@H](C)CC1=O,,,inactive
CCN(CC)CCOc1ccc(Cc2ccccc2)cc1,,,inactive
CN(C)CC[C@@H](c1ccc(Cl)cc1)c1ccccn1,,,inactive
CC(=O)N(CC(O)CN(C(C)=O)c1c(I)c(C(=O)NCC(O)CO)c(I)c(C(=O)NCC(O)CO)c1I)c1c(I)c(C(=O)NCC(O)CO)c(I)c(C(=O)NCC(O)CO)c1I (stereo not drawn),,,inactive
O=C(O)CCNC(=O)c1ccccc1,,,inactive
CNC[C@H](O)c1ccc(O)c(O)c1,,inactive,
COc1nc(C)nc(Cl)c1NC1=NCCN1,,,inactive
CC(C)C(=O)Nc1cccc(C2CN3CCSC3=N2)c1 (stereo not drawn),2.1% (inactive),,
NS(=O)(=O)c1cc2c(cc1Cl)CN(C1CCCCC1)C2=O,,,inactive
O=[N+]([O-])c1nccn1CO[C@@H](CO)[C@H](O)CO,,,inactive
Cc1cccc(N(C)C(=S)Oc2ccc3ccccc3c2)c1,,inactive,
CN1C(=O)CC(c2ccccc2)C1=O (stereo not drawn),3.11% (inactive),,
C/C=C/c1ccc(OC)cc1,,,inactive
COC(=O)C1=C(C)NC(C)=C(C(=O)OCCN2CCN(C(c3ccccc3)c3ccccc3)CC2)C1c1cccc([N+](=O)[O-])c1 (stereo not drawn),,,inactive
OCCN1CCN(CCCN2c3ccccc3C=Cc3ccccc32)CC1,,,inactive
CC(=O)/C=C/C=C1/C2CCC(C2)C1(C)C (stereo not drawn),0.566% (inactive),,
CC(=O)OC[C@H]1O[C@@](COC(C)=O)(O[C@H]2O[C@H](COC(C)=O)[C@@H](OC(C)=O)[C@H](OC(C)=O)[C@H]2OC(C)=O)[C@@H](OC(C)=O)[C@@H]1OC(C)=O,0.226% (inactive),,

Compound,"activity change, negative = cytotoxicity",Potency,outcome
c1ccc(CN(CC2=NCCN2)c2ccccc2)cc1,,,inactive
CCOCCn1c(N2CCCN(C)CC2)nc2ccccc21,,,inactive
CCN[C@@H]1C[C@H](N)[C@@H](OC2OC(CN)=CCC2N)[C@H](O)[C@H]1O[C@H]1OC[C@](C)(O)[C@H](NC)[C@H]1O (stereo partly drawn),0.776% [at 0.702 µM] (inactive),,
CCc1oc2ccccc2c1C(=O)c1cc(Br)c(O)c(Br)c1,,,inactive
C[C@]1(Cn2ccnn2)[C@H](C(=O)O)N2C(=O)C[C@H]2S1(=O)=O,,,inactive
NC(=O)Cc1cccc(C(=O)c2ccccc2)c1N,-11.1% (inactive),,
O=S1(=O)OC(c2ccc(O)cc2)(c2ccc(O)cc2)c2ccccc21,2.39% (inactive),,
CCOC(=O)OC(C)OC1=C(C(=O)Nc2ccccn2)N(C)S(=O)(=O)c2ccccc21 (stereo not drawn),,,inactive
O=C(OCC(COC(=O)c1cccnc1)(COC(=O)c1cccnc1)COC(=O)c1cccnc1)c1cccnc1,,,inactive
COc1cc([C@H]2Oc3cc([C@H]4Oc5cc(O)cc(O)c5C(=O)[C@@H]4O)ccc3O[C@@H]2CO)ccc1O,,,inactive
CC(C)CC(=O)N[C@H](C(=O)N[C@H](C(=O)N[C@@H](CC(C)C)[C@@H](O)CC(=O)N[C@@H](C)C(=O)N[C@@H](CC(C)C)[C@@H](O)CC(=O)O)C(C)C)C(C)C (Isovaleryl-VV[Sta]A[Sta]-OH),,,inactive
CCOC(=O)c1cccc(N)c1,,,inactive
O=C(OCC(O)CO)c1ccccc1Nc1ccnc2c(C(F)(F)F)cccc12 (stereo not drawn),-4.15% (inactive),,
CCN(CC)CC(=O)OCC(=O)[C@@]1(O)CC[C@H]2[C@@H]3CCC4=CC(=O)CC[C@]4(C)[C@H]3[C@@H](O)C[C@@]21C,-27.3% (inactive),,
c1ccc(CC2=NCCN2)cc1,,,inactive
C#C[C@]1(O)CC[C@H]2[C@@H]3CCc4cc(OC)ccc4[C@H]3CC[C@@]21C,,inactive,
N[C@@H](CSSC[C@H](N)C(=O)O)C(=O)O,0.929% [at 0.702 µM] (inactive),,
CC1(C)S[C@@H]2[C@H](N=CN3CCCCCC3)C(=O)N2[C@H]1C(=O)O,0.277% (inactive),,
O=C(OCC(O)CO)c1ccccc1Nc1ccnc2cc(Cl)ccc12 (stereo not drawn),1.94% (inactive),,

# Assay: Primary qHTS to identify inhibitors of SARS-CoV-2 cell entry (AID 1645846); note: nearly all actives have a fitted effect of over 45% in size; note: potency is the fitted concentration of half-maximal effect
# Conditions: SARS-CoV-2 pseudovirus cell entry assay, luminescence; activity change, negative = inhibition: at 57.1 µM (top of the series) unless noted; series mostly up to 57.1 µM
# Method in brief: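 Luminescence readout (Bright-Glo luciferase) 48 h after pseudoparticle addition. HEK293-ACE2 cells, 1500/well; compound pre-incubation 1 h; Normalized to spike PP and bald PP.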
Compound,outcome,"activity change, negative = inhibition",Potency
C[C@H](CCC(=O)O)[C@H]1CC[C@H]2[C@@H]3C(=O)C[C@@H]4CC(=O)CC[C@]4(C)[C@H]3CC(=O)[C@]12C,inactive,,
C[C@]12CC[C@@H]3c4ccc(O)cc4CC[C@H]3[C@@H]1CC[C@@H]2OC(=O)CCC1CCCC1,,-19.7%,
Cc1ccc(N(CC2=NCCN2)c2cccc(O)c2)cc1,,-6.91% and 2.72%,
CC(C)[C@@H]1CC[C@@H](C)CC1=O,inactive,,
CCN(CC)CCOc1ccc(Cc2ccccc2)cc1,,,25.1 µM (active)
CN(C)CC[C@@H](c1ccc(Cl)cc1)c1ccccn1,,0.546%,
CC(=O)N(CC(O)CN(C(C)=O)c1c(I)c(C(=O)NCC(O)CO)c(I)c(C(=O)NCC(O)CO)c1I)c1c(I)c(C(=O)NCC(O)CO)c(I)c(C(=O)NCC(O)CO)c1I (stereo not drawn),inactive,,
O=C(O)CCNC(=O)c1ccccc1,inactive,,
CNC[C@H](O)c1ccc(O)c(O)c1,,,inactive
COc1nc(C)nc(Cl)c1NC1=NCCN1,inactive,,
CC(C)C(=O)Nc1cccc(C2CN3CCSC3=N2)c1 (stereo not drawn),,-6.4%,
NS(=O)(=O)c1cc2c(cc1Cl)CN(C1CCCCC1)C2=O,inactive,,
O=[N+]([O-])c1nccn1CO[C@@H](CO)[C@H](O)CO,inactive,,
Cc1cccc(N(C)C(=S)Oc2ccc3ccccc3c2)c1,,-10.5% and -29.1%,
CN1C(=O)CC(c2ccccc2)C1=O (stereo not drawn),,-27.2%,
C/C=C/c1ccc(OC)cc1,inactive,,
COC(=O)C1=C(C)NC(C)=C(C(=O)OCCN2CCN(C(c3ccccc3)c3ccccc3)CC2)C1c1cccc([N+](=O)[O-])c1 (stereo not drawn),,,17.8 µM (active)
OCCN1CCN(CCCN2c3ccccc3C=Cc3ccccc32)CC1,,-17.2%,
CC(=O)/C=C/C=C1/C2CCC(C2)C1(C)C (stereo not drawn),,-3.44%,
CC(=O)OC[C@H]1O[C@@](COC(C)=O)(O[C@H]2O[C@H](COC(C)=O)[C@@H](OC(C)=O)[C@H](OC(C)=O)[C@H]2OC(C)=O)[C@@H](OC(C)=O)[C@@H]1OC(C)=O,,-0.185%,

Compound,outcome,"activity change, negative = inhibition",Potency
c1ccc(CN(CC2=NCCN2)c2ccccc2)cc1,inactive,,
CCOCCn1c(N2CCCN(C)CC2)nc2ccccc21,,-36.1%,
CCN[C@@H]1C[C@H](N)[C@@H](OC2OC(CN)=CCC2N)[C@H](O)[C@H]1O[C@H]1OC[C@](C)(O)[C@H](NC)[C@H]1O (stereo partly drawn),,42.9% [at 0.702 µM],
CCc1oc2ccccc2c1C(=O)c1cc(Br)c(O)c(Br)c1,,-14%,
C[C@]1(Cn2ccnn2)[C@H](C(=O)O)N2C(=O)C[C@H]2S1(=O)=O,,1.05%,
NC(=O)Cc1cccc(C(=O)c2ccccc2)c1N,inactive,,
O=S1(=O)OC(c2ccc(O)cc2)(c2ccc(O)cc2)c2ccccc21,,4.87%,
CCOC(=O)OC(C)OC1=C(C(=O)Nc2ccccn2)N(C)S(=O)(=O)c2ccccc21 (stereo not drawn),inactive,,
O=C(OCC(COC(=O)c1cccnc1)(COC(=O)c1cccnc1)COC(=O)c1cccnc1)c1cccnc1,,-26.9%,
COc1cc([C@H]2Oc3cc([C@H]4Oc5cc(O)cc(O)c5C(=O)[C@@H]4O)ccc3O[C@@H]2CO)ccc1O,,-12.9%,
CC(C)CC(=O)N[C@H](C(=O)N[C@H](C(=O)N[C@@H](CC(C)C)[C@@H](O)CC(=O)N[C@@H](C)C(=O)N[C@@H](CC(C)C)[C@@H](O)CC(=O)O)C(C)C)C(C)C (Isovaleryl-VV[Sta]A[Sta]-OH),,-12.9%,
CCOC(=O)c1cccc(N)c1,,-8.06%,
O=C(OCC(O)CO)c1ccccc1Nc1ccnc2c(C(F)(F)F)cccc12 (stereo not drawn),inactive,,
CCN(CC)CC(=O)OCC(=O)[C@@]1(O)CC[C@H]2[C@@H]3CCC4=CC(=O)CC[C@]4(C)[C@H]3[C@@H](O)C[C@@]21C,inactive,,
c1ccc(CC2=NCCN2)cc1,inactive,,
C#C[C@]1(O)CC[C@H]2[C@@H]3CCc4cc(OC)ccc4[C@H]3CC[C@@]21C,,,inactive
N[C@@H](CSSC[C@H](N)C(=O)O)C(=O)O,,-10.6% [at 0.702 µM],
CC1(C)S[C@@H]2[C@H](N=CN3CCCCCC3)C(=O)N2[C@H]1C(=O)O,,0.13%,
O=C(OCC(O)CO)c1ccccc1Nc1ccnc2cc(Cl)ccc12 (stereo not drawn),,-18.4%,
